Source: PubChem (several laboratories)
The full list was thinned out, with hits kept by preference.
ALR H2O2 inh: inhibitors of human ALR sulfhydryl oxidase, primary screen, biochemical, H2O2 detection, HRP-luminol luminescence, single point | purified ALR, DTT oxidation | 290,000 compounds, 3.8% hits | AID 485317, 2010 | inhibition, % (no concentration beside the values);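 active = mean replicate inhibition above about 79%, with every replicate also reaching it, limit read from the data; inconclusive = only one of the two criteria met; inactive = mean below limit and not every replicate reaching it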
Target sequence (P55789 whole entry, looked up): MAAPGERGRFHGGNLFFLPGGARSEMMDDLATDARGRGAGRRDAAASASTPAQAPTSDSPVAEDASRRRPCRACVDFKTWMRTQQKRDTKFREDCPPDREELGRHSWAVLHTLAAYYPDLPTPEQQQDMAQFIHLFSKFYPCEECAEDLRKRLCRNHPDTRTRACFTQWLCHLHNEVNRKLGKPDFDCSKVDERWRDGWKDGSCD
PglD inh: C. jejuni PglD acetyltransferase inhibitors, primary screen, biochemical, DTNB colorimetric, single point. purified PglD enzyme, DTNB colorimetric CoA detection. inhibition, % at 12.5 µM. 360,000 compounds, 0.098% hits. AID 602405, 2012; in the data active = inhibition above about 16%, passing the limit was not always enough; inconclusive = no clear call, values can overlap the other calls
ARNT-TACC3 inh: disruptors of ARNT/TACC3 protein interaction, primary screen, biochemical, AlphaScreen, single concentration; Transforming acidic coiled-coil-containing protein 3 (Homo sapiens), Q9Y6A5; AlphaScreen His-ARNT PAS-B/GST-TACC3 binding, luminescence; TACC3 fragment carries E629A point mutation; inhibition, % at 9.99 µM; 390,000 compounds, 0.66% hits; AID 623870, 2012;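 active = mean inhibition of replicates at least 50% and at least half of replicates each reaching 50%; inconclusive = half or more replicates reach 50% but mean below 50%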;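 also: 0% = complete ARNT plus TACC3 wells and 100% = ARNT alone without TACC3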
PDI turbidity: inhibitors of human PDI, primary screen, biochemical, turbidity, single point, plate reader. inhibition, % at 10 µM. PDI insulin aggregation turbidity, A650, 90 min. Protein disulfide-isomerase (Homo sapiens), P07237. AID 588391, 2011. 350,000 compounds, 0.052% hits;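 active = mean inhibition across replicates of 30% or more, whatever share of single replicates reach that level; inconclusive = mean inhibition below 30% while every single replicate reaches 30%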
ERp5 inh: inhibitors of ERp5-driven insulin aggregation, primary screen, biochemical, turbidity, absorbance 650 nm, single point; 90 min; inhibition, % at 9.99 µM; 350,000 compounds, 0.05% hits;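 active = mean replicate inhibition above about 25%, with every replicate also reaching it, limit read from the data, passing the limit was not always enough; inconclusive = only one of those two criteria met; inactive = neither criterion met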
Target sequence (Q15084 whole entry, looked up): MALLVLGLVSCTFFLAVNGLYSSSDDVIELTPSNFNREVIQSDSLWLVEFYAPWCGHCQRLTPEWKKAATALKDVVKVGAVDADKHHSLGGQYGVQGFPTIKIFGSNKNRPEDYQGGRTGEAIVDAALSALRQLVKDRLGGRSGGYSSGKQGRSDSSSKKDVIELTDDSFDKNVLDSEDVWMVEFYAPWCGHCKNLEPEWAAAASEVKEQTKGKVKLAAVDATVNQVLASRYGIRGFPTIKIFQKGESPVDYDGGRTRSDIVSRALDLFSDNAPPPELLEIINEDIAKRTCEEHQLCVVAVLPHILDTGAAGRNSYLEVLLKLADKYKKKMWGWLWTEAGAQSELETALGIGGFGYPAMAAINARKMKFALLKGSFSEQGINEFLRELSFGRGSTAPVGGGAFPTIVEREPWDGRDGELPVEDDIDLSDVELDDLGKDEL
CendR NRP1 mod: modulators of CendR peptide binding to NRP-1, primary screen, biochemical, fluorescence polarization, uHTS; 360,000 compounds, 0.85% hits; AID 602438, 2012; FAM-RPARPAR peptide binding to NRP-1; inhibition, % at 25 µM;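 active = inhibition or corrected inhibition above about 18%, plus a signal ratio from 0.5 to 1.5, limit read from the data, passing the limit was not always enough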
Numbers without * were called inactive; u = inconclusive; x = no result given.

SMILES | ALR H2O2 inh | PglD inh | ARNT-TACC3 inh | PDI turbidity | ERp5 inh | CendR NRP1 mod
C[C@@H]1CCCCO[C@@H](CN(C)S(C)(=O)=O)[C@H](C)CN([C@H](C)CO)C(=O)c2cc(NS(C)(=O)=O)ccc2O1 | x | -2.5 | -0.9 | x | x | x
CCC(=O)N1CCCc2cc(S(=O)(=O)CCC(=O)Nc3ccccc3C)ccc21 | -3.3 | -1.8 | -2.7 | 4.7 | -17.7 | 27.9*
C[C@@H]1CCCCO[C@H](CN(C)CC2CC2)[C@H](C)CN([C@@H](C)CO)C(=O)c2cc(NS(=O)(=O)c3ccccc3)ccc2O1 | x | -3.4 | -2.3 | x | 6.7 | x
O=C(Nc1ccc(NC(=O)C2CCCCC2)nc1)c1ccccn1 | 98.5* | 5.4 | 19.7 | 8.6 | 3.8 | 5.0
CCN(CC)c1ccc(NS(=O)(=O)c2ccc(OC)cc2)cc1 | 99.0* | x | 4.5 | -2.8 | -9.9 | -0.7
CO[C@H]1CN(C)C(=O)c2cc(NC(=O)c3ccccc3F)ccc2OC[C@@H](C)NC[C@@H]1C | x | -5.6 | 0.2 | x | 4.5 | x
Cc1ccccc1NC(=S)N(CCN(C)C)C(C)c1ccccn1 (stereo unspecified) | 5.4 | -2.4 | 35.3 | 3.2 | x | -6.3
COc1ccc(-c2cc(C(F)(F)F)nc(SCCC(=O)Nc3cc(C)on3)n2)cc1 | x | -0.8 | -3.1 | -2.9 | x | 9.3
CCOC(=O)c1c(N2CCN(c3ccccc3)CC2)cc(C)nc1C | 96.9* | -2.7 | -3.0 | -4.5 | 1.9 | 10.7
O=C(c1ccccc1)N1CC(=O)N2[C@H](CO)[C@H](c3ccc(C4=CCCC4)cc3)[C@@H]2C1 | x | x | x | x | -0.4 | x
Nc1n[nH]c2cc(=O)n(-c3ccc(Cl)cc3)nc12 | 72.4 | x | x | -3.7 | 1.4 | 23.5
COc1ccc(-c2csc(Nc3ccc(S(=O)(=O)Nc4cc(C)on4)cc3)n2)cc1C | 98.9* | x | 4.7 | 1.8 | -5.9 | 12.1
COc1cc(/C=N/NC(=O)c2cccc([N+](=O)[O-])c2)cc(OC)c1O | 97.8* | x | 3.2 | -3.0 | -5.5 | 0.9
Cc1cccc(N2CCN(C(=O)CCN3C(=O)C4C5C=CC(C5)C4C3=O)CC2C)c1 (stereo unspecified) | 84.1* | x | x | 3.5 | -4.1 | -3.2
Cc1ccc(S(=O)(=O)N(C)C[C@@H]2OCCCC[C@@H](C)Oc3ccc(NC(=O)Nc4ccccc4)cc3C(=O)N([C@H](C)CO)C[C@H]2C)cc1 | x | 0.4 | 0.0 | x | -3.1 | x
CC1(C)CNc2cc(N)ccc2S1 | 83.6* | x | 10.5 | -21.5 | 1.0 | -88.2
CC(=O)c1ccc(OCC(O)CN2CCN(c3ccc(F)cc3)CC2)cc1 (stereo unspecified) | 98.2* | x | x | -0.8 | -6.5 | 7.8
O=C(O)c1cc(-c2c[nH]c3ccccc23)nc2ccc3ccccc3c12 | 91.9* | x | x | 13.0 | -2.4 | -15.8
Oc1c(Cl)cc(Cl)cc1CNc1ccc(Br)cn1 | 92.8* | -2.6 | -1.2 | 0.7 | x | 3.6
CNC[C@@H]1Oc2ccc(NS(=O)(=O)c3ccc(F)cc3)cc2CC(=O)N([C@@H](C)CO)C[C@@H]1C | x | 2.9 | -4.0 | x | -2.0 | x
COc1ccccc1C=NNc1nc(C)cc(=O)[nH]1 | x | 4.3 | -0.3 | 12.4 | 5.3 | 5.3
O=C(CSc1nnc(C2CC2)n1-c1ccccc1)Nc1ccc(N2CCOCC2)cc1 | 97.6* | -4.4 | 5.6 | -2.3 | x | 5.3
CC(C)(C)C(=O)NC(=S)Nc1ccccc1N1CCCC1 | 98.4* | x | 15.1 | -4.6 | 1.5 | 16.8
O=C(CSc1nc(-c2ccc(F)cc2)cc(C(F)(F)F)n1)NCCN1CCOCC1 | -3.2 | 8.4 | -2.4 | -1.1 | -2.6 | 4.7
CCN(CCCNC(=O)CCn1c(=O)[nH]c2ccccc2c1=O)c1cccc(C)c1 | 3.4 | -3.8 | -1.3 | 4.7 | x | 5.4
SMILES | ALR H2O2 inh | PglD inh | ARNT-TACC3 inh | PDI turbidity | ERp5 inh | CendR NRP1 mod
C[C@@H]1CN([C@H](C)CO)S(=O)(=O)c2ccc(C#CC(C)(C)O)cc2O[C@H]1CN(C)CC1CC1 | x | -19.9 | -6.3 | x | -3.1 | x
COCCNC(=S)N(CCc1c(C)[nH]c2ccc(F)cc12)Cc1cccnc1 | 36.8 | 2.3 | 23.9 | 7.1 | 2.0 | 5.4
Cc1ccc(-c2cc(C(=O)N3CCCc4ccccc43)c3ccccc3n2)cc1 | -30.9 | -3.9 | -4.6 | -4.3 | x | 8.7
COc1ccc(CSc2nnc(C)n2N)cc1Br | -17.4 | 1.6 | -1.8 | 2.5 | x | -6.8
CCOC(=O)C(NC(C)=O)C(=O)Nc1ccc(C(C)C)cc1 (stereo unspecified) | -35.7 | x | 5.8 | -4.4 | x | 26.0*
CC(C)(C)C(=O)NC1=NCCS1 | 100.2* | 4.5 | -1.3 | 2.7 | x | -5.0
CCCNC(=O)[C@H]1[C@H](CO)[C@H]2Cn3c(ccc(-c4ccccc4OC)c3=O)[C@H]2N1S(C)(=O)=O | x | x | x | x | -0.3 | x
C[C@H]1CN([C@@H](C)CO)C(=O)c2cccc(NC(=O)C3CCOCC3)c2O[C@H]1CN(C)S(=O)(=O)c1ccc(Cl)cc1 | x | -9.5 | -0.5 | x | 1.3 | x
CS(=O)(=O)Nc1ccc(-c2n[nH]c(=S)n2-c2ccccc2)cc1 | 96.7* | x | 27.6 | -0.8 | x | 8.0
O=C(O)CN1C(=O)/C(=C\c2cc(Br)ccc2OCc2ccccc2Cl)SC1=S | 8.1 | 2.1 | 6.1 | 0.6 | 1.1 | -76.4
COC(=O)C(NC(=O)CCC(=O)NC(C(=O)OC)c1ccccc1)c1ccccc1 (stereo unspecified) | -2.1 | -3.2 | -4.3 | -3.5 | -2.5 | -0.6
C[C@@H]1CN([C@H](C)CO)C(=O)c2cc(NS(=O)(=O)c3cn(C)cn3)ccc2O[C@H]1CN(C)C(=O)NC1CCCCC1 | x | -0.7 | -2.8 | x | -7.1 | x
CCOC(=O)c1cc2sc(C)cc2n1CC(=O)N1CCN(C(=O)c2ccco2)CC1 | 99.0* | 3.9 | 0.1 | 1.7 | x | 16.7
O=C(O)[C@@H]1[C@@H](CO)[C@@H]2Cn3c(ccc(/C=C/c4ccccc4)c3=O)[C@@H]2N1C(=O)C1CCCC1 | x | x | x | x | 0.0 | x
CC(Oc1ccc(Br)cc1)C(=O)N(C)CC(=O)Nc1ccc(N2CCOCC2)cc1 (stereo unspecified) | 98.7* | -4.4 | 18.2 | 0.5 | -3.1 | -21.8
CC(C)NC(=O)/C(C#N)=C\c1ccc(N(C)C)o1 | 97.2* | x | 6.4 | 2.3 | -6.6 | -191.2
CCc1cc(C(=O)c2ccccc2)c(N)s1 | 99.0* | -1.1 | -1.7 | 11.2 | 1.3 | 6.3
CCC(=O)N1[C@H](CO)[C@H](c2ccc(-c3cccc(OC)c3)cc2)[C@H]1CNC(C)=O | x | x | x | x | -0.9 | x
O=C(Nc1ccc(Nc2ccccc2)cc1)c1ccccc1F | 99.5* | -1.7 | 9.2 | -4.2 | -7.1 | -6.9
CCCNC(=O)[C@@H]1[C@@H](CO)[C@@H]2Cn3c(cccc3=O)[C@H]1N2C(=O)C1CCCC1 | x | 0.4 | -8.4 | x | -2.7 | x
